Consider 20 molecules from PubChem BioAssay (EPA / NIEHS).

Where “and” joins values, the source holds several entries; their conditions need not be identical. Identical values can stand only once. Results filed as inconclusive are left out. Some compounds were tested as several samples or in several runs, with calls that do not always agree. Calls of active or inactive are those of the source. Rule for the calls, unless noted: active = hit-call score of the fitted dose curve at least 0.9, where 1 is the maximum; inactive = score below 0.9.

The nature of test [1]: APR_HepG2_CellCycleArrest_1hr: Apredica 1-hour HepG2 Assay for Cell Cycle Arrest (AID 2282666). As to conditions: high-content imaging, actives raise or lower the signal. In a few lines: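 Cell cycle arrest scored from nuclear DNA content (Hoechst 33342) using high-content imaging of fixed HepG2 cells after 1 h treatment across 0.39–200 uM, in duplicate. Gain or loss fitted relative to 0.5% DMSO.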

Test [2] is described as follows: APR_HepG2_CellLoss_1hr: Apredica 1-hour HepG2 Assay for Cell Loss (AID 2282668).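 Note: curves fitted both ways against DMSO so gain or loss of cells counts.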 As to conditions: high-content imaging. Summed up:
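Cell number comes from high-content imaging of Hoechst-labelled nuclei in fixed HepG2 cells. Cells were exposed for 1 h to ten concentrations from 0.39 to 200 uM in 0.5% DMSO. Gain or loss was fitted against DMSO controls.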

The nature of test [3]: APR_HepG2_MicrotubuleCSK_1hr: Apredica 1-hour HepG2 Assay for Microtubule CSK Stabilty (AID 2282669). As to conditions: HepG2 microtubule cytoskeleton imaging, actives raise or lower the signal. Summed up: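 Alpha-tubulin immunofluorescence, imaged by automated high-content microscopy with Hoechst nuclear segmentation, measured cytoskeletal change after 1 h dosing of HepG2 at 0.39–200 uM in 0.5% DMSO. Activity fitted in both directions relative to DMSO.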

Test [4] in a line: APR_HepG2_NuclearSize_1hr: Apredica 1-hour HepG2 Assay for Nuclear Size (AID 2282670). The following applies: high-content imaging, actives raise or lower the signal. In a few lines: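 Nuclear size measured by high-content imaging of Hoechst 33342 nuclear stain after formaldehyde fixation; human HepG2 line exposed 1 hr to compounds at 0.39–200 uM in 0.5% DMSO, with bidirectional curve fitting relative to DMSO.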

Test [5] can be described thus: APR_HepG2_MitoticArrest_1hr: Apredica 1-hour HepG2 Assay for Mitotic Arrest (AID 2282672). As to conditions: high-content imaging, actives raise or lower the signal. In a few lines: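 Ten-point concentration series (0.39 to 200 uM, duplicates, 0.5% v/v DMSO) applied to human HepG2 liver cells for 1 hr. High-content imaging of phospho-histone H3 and Hoechst-stained nuclei after fixation and permeabilization; DMSO-normalised bidirectional fit.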

Test [6] is described as follows: APR_HepG2_P-H2AX_1hr: Apredica 1-hour HepG2 Assay for H2AX Phosphorylation (AID 2282673). The following applies: high-content imaging, actives raise or lower the signal. In a few lines:
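Phospho-H2A.x immunofluorescence (1:200, FITC secondary) plus Hoechst nuclear stain, quantified by high-content imaging in HepG2 after 1 hr compound exposure. Ten concentrations, 0.39 to 200 uM, in duplicate with 0.5% DMSO; fit both directions against DMSO.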

Test [7] in a line: APR_HepG2_CellCycleArrest_24hr: Apredica 24-hour HepG2 Assay for Cell Cycle Arrest (AID 2282905).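 Note: cell cycle arrest scored as ratio of 2N to 4N nuclear DNA content.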 As to conditions: imaging, actives raise or lower the signal. In a few lines:
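Compounds (0.39 to 200 uM, final DMSO 0.5% v/v) are applied to HepG2 cells for 24 hours; cells are then fixed, permeabilized and nuclei labeled with Hoechst 33342. Automated imaging measures DNA content, and activity is fitted in both directions against DMSO.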

A short description of test [8]: ACEA_ER_80hr: ACEA Biosciences xCELLigence Real-Time Cell Analysis on Estrogen Receptor Agonism for Proliferation (AID 2282667; active = hit-call score of the fitted dose curve at least 0.9, where 1 is the maximum). The following applies: T47D proliferation, impedance (xCELLigence), 80 h. Summed up: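 Impedance readout (RT-CES) of T47D proliferation at 80 h post-dose; gain of signal vs DMSO baseline. Compounds: 8 conc, 1:4 serial, top 100 uM final, ≤0.5% DMSO; biological duplicate.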

On to `CCOC(=O)C(C)Oc1ccc(Oc2nc3ccc(Cl)cc3o2)cc1` (stereo not drawn), for which the molecule was called inactive in test [1], in test [2], in test [3], in test [4], in test [5] and in test [6]. The molecule was classed as inactive in test [7].

With `CN(C)C(=O)Nc1ccc(Cl)c(Cl)c1`, the call in test [1], in test [2], in test [3], in test [4], in test [5] and in test [6] was inactive. The molecule was called inactive in test [7].

Turning to `COc1nc(C)nc(NC(=O)NS(=O)(=O)c2ccccc2OCCCl)n1`, the result in test [1], in test [2], in test [3], in test [4], in test [5] and in test [6] was inactive. For the same molecule, the outcome in test [7] was inactive.

On to `CC(C)(C)[C@@H](O)[C@@H](Cc1ccc(Cl)cc1)n1cncn1`, for which the molecule was called inactive in test [1], in test [2], in test [3], in test [4], in test [5] and in test [6]. Also, in test [7], the outcome was inactive.

As for `C[C@]12CC[C@@H]3c4ccc(O)cc4C[C@@H](CCCCCCCCCS(=O)CCCC(F)(F)C(F)(F)F)[C@H]3[C@@H]1CC[C@@H]2O` (stereo partly drawn), the AC50 in test [8] is 6.15 µM (active) and 9.53 µM (active). In addition, in test [7], the outcome was inactive.

For the molecule `CCCCCCC(C)OC(=O)COc1nc(F)c(Cl)c(N)c1Cl` (stereo not drawn), the molecule was classed as inactive in test [1], in test [3], in test [4], in test [5] and in test [7]. Besides, the AC50 is 113 µM (active) in test [2] and 100 µM (active) in test [6].

As for `C[C@]12C[C@H](O)[C@H]3[C@@H](CCC4=CC(=O)CC[C@@]43C)[C@@H]1CC[C@@H]2C(=O)CO`, the AC50 in test [8] is 32.8 nM (active) and 26.6 nM (active) and 102 nM (active); in test [7], 114 µM (active).

Regarding `CCC(O)=C1C(=O)CC(C(=O)O)CC1=O` (stereo not drawn), the result in test [1], in test [2], in test [3], in test [4], in test [5] and in test [6] was inactive. Also, the outcome in test [7] was inactive.

As for `CCOC(=O)c1ccc(O)cc1`, the AC50 in test [8] was 11.4 µM (active) [middle of 4 runs]. Also, the result in test [7] was inactive.

For `c1ccc(Nc2ccccc2)cc1`, the result in test [1], in test [2], in test [3], in test [4], in test [5] and in test [6] was inactive. Moreover, the call in test [7] was inactive.

As to `COC(=O)c1cccc(C)c1S(=O)(=O)NC(=O)Nc1nc(OCC(F)(F)F)nc(N(C)C)n1`, the call in test [1], in test [2], in test [3], in test [4], in test [5] and in test [6] was inactive. Besides, the result in test [7] was inactive.

As to `CCCCN(CCC(=O)OCC)C(C)=O`, the result in test [8] was inactive.

As for `CCCOC(=O)NCCCN(C)C`, the outcome in test [1], in test [2], in test [3], in test [4], in test [5] and in test [6] was inactive. Moreover, the result in test [7] was inactive.

For the molecule `O=C(O)c1ccccc1`, the outcome in test [8] and in test [7] was inactive.

On to `COC(=O)c1ccc(I)cc1S(=O)(=O)NC(=O)Nc1nc(C)nc(OC)n1`, for which the result in test [1], in test [2], in test [3], in test [4], in test [5] and in test [6] was inactive. The result in test [7] was inactive.

Consider `CC(=O)[C@H]1CC[C@H]2[C@@H]3CCC4=CC(=O)CC[C@]4(C)[C@H]3CC[C@]12C`, for which the AC50 in test [7] was 169 µM (active).

`S=C(S)NCCNC(=S)S.[Mn+2].[S-]C([S-])=NCCN=C([S-])[S-].[Zn+2]`: the outcome in test [1], in test [2], in test [3], in test [4], in test [5] and in test [6] was inactive. Further, the call in test [7] was inactive. For the same molecule, the AC50 in test [7] is 50.8 µM (active) and 53.7 µM (active).

`CCOC(=O)COc1cc(-n2ncc(C(F)(F)F)c(C)c2=O)c(F)cc1Cl`: the call in test [1], in test [2], in test [3], in test [4], in test [5] and in test [6] was inactive. Besides, in test [7], the outcome was inactive.

As to `N[C@@H](Cc1cc(I)c(Oc2ccc(O)c(I)c2)c(I)c1)C(=O)O`, the AC50 in test [8] was 40 µM (active) and 25 µM (active). Also, the call in test [7] was inactive.

As for `CCCCN(CCCC)C(=S)S`, the half-maximal activity concentration (AC50) in test [8] is 89.4 µM (active).

Broadly, the AC50 is the concentration giving half of the maximal activity seen.
